The source of these data is PubChem BioAssay (EPA / NIEHS).

The source made the active and inactive calls. Rule for the calls: active = hit-call score of the fitted dose curve at least 0.9, where 1 is the maximum; inactive = score below 0.9.

Read-out in this experiment: Bcl-2 (BAX) gene, BAX (gene 581)
Put plainly: LTEA_HepaRG_BAX: Life Technologies and Expression Analysis (LTEA) Assay for Bcl-2 (BAX) gene using HepaRG (AID 2283470). As to conditions: mRNA level, 48 h; actives raise or lower the signal. Here is the method:
LTEA_HepaRG is a cell based, multiplexed-readout assay that uses HepaRG, a human liver cell line, with measurements taken at 48 hours after chemical dosing on a 96-well plate.LTEA_HepaRG_BAX is one of 102 assay component(s) measured in the LTEA HepaRG cell culture assay. It is a marker of Cell proliferation, survival, death.Data from the assay component LTEA_HepaRG_BAX was analyzed into 1 endpoint. This assay endpoint, LTEA_HepaRG_BAX, was analyzed with bidirectional fitting relative to DMSO as the negative control and baseline of activity. Using a type of inducible reporter, measures of mRNA induction for gain or loss-of-signal activity can be used to understand regulation of transcription factor activity. To generalize the intended target to other relatable targets, this assay endpoint is annotated to the cell cycle intended target family, where the subfamily is Cell proliferation, survival, death.
A total of 1060 chemcials from the ToxCast library were tested in eight-point concentration-response experiments. Cell culture and cytotoxicity assays were conducted at Thermo Fisher Scientific's Custom Services facility (Madison, WI). A single lot of human HepaRG cells (Thermo Fisher Scientific, Frederick, MD) was used for the cell culture experiments. 96-well format collagen type I coated plates of human HepaRG cells were prepared using established methods. Briefly, cryopreserved HepaRG cells were thawed, plated at a density of approximately 100,000 cells/well in HepaRG Thaw, Plate, and General Purpose media (HPRG770, Thermo Fisher Scientific), and incubated for 48 hours. 0.5% DMSO was selected as vehicle control to balance the requisite need of DMSO in HepaRG cultures to maintain differentiation (for example, baseline metabolism, proportions of hepatocytes vs. cholangiocytes), while enabling further hepatic receptor pathway activation (for example, PXR and CAR) in response to chemical exposure. 48 hours after plating, the culture medium was replaced with HepaRG Serum-Free Incudtion Media. Cells were exposed to each test chemical in duplicate and maintained in CO2 incubators for another 48 hours. Chemical plates were thawed to room temperature and 200x concentrations of treatment groups were prepared. 8-point conentration-reponse curves were made with the highest exposure at 100 uM, followed by half-log dilutions, all in 0.5% DMSO. Each test plate contained variouse controls, induction positive controls (1mM phenobarbital), cytotoxicity positive controls ([…] aflatoxin B1), vehicle controls (0.5% DMSO), and total lysis controls (0.5% DMSO). Cell morphology images were taken using an Essen IncuCyte FLR automated microscope, with six 96-well plates imaged in about 24 minutes. Images were captured and exported and JPEG files. Spent culture media was transfered to black-well plates for the LDH assay, and remaining media was sorted at -80 C for later use. Cells were treated with RLT buffer and frozen until shipped for gene expression analysis. Total RNA was isolated from the cell suspension in 75 uL of Buffer RLT (Qiagen, Germantown, MD 20874) by Quintiles/Expression Analysis (Durham, NC) using a custom isolation procedure. Total RNA from each plate well was transferred to a preamplification plate. Fluidigm's 96.96 Dynamic ArrayTM (Fluidigm, Amsterdam, the Netherlands) technology was used for gene expression analyses by quantitative reverse transcription polymerase chain reaction (qRT-PCR, performed by Quintiles/Expression Analysis, Durham, NC)89. Standard TaqManTM Assays (Applied Biosystems/ThermoFisher Scientific, Foster City, CA) were used to assess the expression of 93 genes selected based on their selectivity and sensitivity to important hepatic receptors known to be modulated by environmental chemicals; importance in human hepatocyte functionality; and hepatotoxicity. […]
`CCCCOCCO`: the outcome was inactive. Consider `c1ccc2cc3c(ccc4ccccc43)cc2c1`, for which the call was inactive. Broadly, the AC50 is the concentration giving half of the maximal activity seen. `CCCCCCCCCCCCc1ccccc1S(=O)(=O)O`: the AC50 is 50 µM (active).

On to `N#C[C@@H]1CC(F)(F)CN1C(=O)CNC1CC2CCC(C1)N2c1ncccn1` (stereo not given in full), for which the molecule was called inactive. Turning to `CC1=C(/C=C/C(C)=C/C=C/C(C)=C/C(=O)O)C(C)(C)CCC1`, the half-maximal activity concentration (AC50) is 20.4 µM (active).

Take `OC1CCCCC1`: the molecule was classed as inactive. As for `CCOC(=O)CC(O)(CC(=O)OCC)C(=O)OCC`, the result was inactive. Regarding `CCCCCCC(=O)O`, the outcome was inactive.

Regarding `CCCCCCCCCCCCN1CCCC1=O`, the molecule was classed as inactive. On to `C[C@@H]1C[C@H]2[C@@H]3CCC4=CC(=O)C=C[C@]4(C)[C@@]3(F)[C@@H](O)C[C@]2(C)[C@@]1(O)C(=O)COP(=O)(O)O`, for which the molecule was called inactive. On to `CCc1nn(C2CCCCC2)c2cc(C3(C#N)CCC(C(=O)O)CC3)ccc12` (stereo not given), for which the AC50 was 50 µM (active).

As to `Oc1cccc(O)c1`, the outcome was inactive. For the molecule `CC[C@H](c1ccc(O)cc1)[C@@H](CC)c1ccc(O)cc1`, the molecule was called inactive.

`OCCC(F)(F)C(F)(F)C(F)(F)C(F)(F)C(F)(F)C(F)(F)F`: the call was inactive. The same measure, in the same setting: in the case of `CC(C)(C)c1cc(C(C)(C)C)c(O)c(C(C)(C)C)c1` it was “inactive”. Consider `NC(=O)N(O)[C@@H]1C=C[C@H](Oc2cccc(Oc3ccc(F)cc3)c2)C1`, for which the AC50 was 64.5 µM (active).

On to `CCCCCCCCCCCCCCCS(=O)(=O)Oc1ccccc1`, for which the result was inactive. Same read-out and setting: the same measure for `CCCCC(CC)COC(=O)CCCCC(=O)OCc1ccccc1` (stereo not given): “inactive”; for `Oc1cc2ccccc2c2ccccc12`: “inactive”. Same read-out and setting: the same measure for `CCc1ccc(CCOc2ccc(CC3SC(=O)NC3=O)cc2)nc1` (stereo not given): “inactive”; for `CC(C)CCCCCCOC(=O)CCCCC(=O)OCCCCCCC(C)C`: “inactive”.

Regarding `Cc1cc(C)c(O)c(C)c1`, the result was inactive.

As to `Cc1oc(-c2ccccc2)nc1CCOc1ccc(C[C@H](Nc2ccccc2C(=O)c2ccccc2)C(=O)O)cc1`, the outcome was inactive. Consider `CC(=O)NC1(c2cccc(F)c2)CCN(CC[C@@]2(c3ccc(Cl)c(Cl)c3)CN(c3ccccc3)C(=O)CO2)CC1`, for which the outcome was inactive. On to `CN1CCC[C@H]1c1cccnc1`, for which the molecule was called inactive.

Take `CCCOc1sc(C(=O)N2CCC(c3cc(CN)ccc3F)CC2)c(C)c1Br`: the result was inactive. On the same count and under the same terms, in the case of `CCCCC(CC)COC(=O)CCCCC(=O)OCC(CC)CCCC` (stereo not given) it was “inactive”. On the same count and under the same terms, in the case of `CCC(=C(c1ccc(O)cc1)c1ccc(OCCN(C)C)cc1)c1ccccc1` it was “inactive”; in that of `COCC(C)O` (stereo not given), “inactive”; in that of `O=c1c(-c2ccc(O)cc2)coc2cc(O)ccc12`, “inactive”. `Cc1cc(CCN2CCN(c3nsc4ccccc34)CC2)cc2c1NC(=O)CC2(C)C`: the AC50 was 93 µM (active). Consider `c1ccc2c(c1)ccc1ccccc12`, for which the result was inactive. Consider `O=C(OCCOCCOC(=O)c1ccccc1)c1ccccc1`, for which the molecule was classed as inactive. The same measure, in the same setting: the same measure for `COc1ccc([N+](=O)[O-])cc1N`: “inactive”; for `CC[C@H](C)[C@@H](C(=O)O)n1sc2ccccc2c1=O`: “inactive”; for `CCC(C)(C)C1CCC(O)CC1` (stereo not given): “inactive”. Same read-out and setting: in the case of `CCCCCCCCC(=O)O` it was “inactive”; in that of `CC(C)(C)c1ccc(O)c(C(C)(C)C)c1`, “inactive”; in that of `COCC(C)OCC(C)O` (stereo not given), “inactive”.

Take `CC(O)CO` (stereo not given): the result was inactive.
